Experimental data taken from PubChem BioAssay.
Active and inactive are the calls of the source.

Experiments:
[1] = system: PRMT1 (protein arginine N-methyltransferase 1); assay: PRMT1 binders on small-molecule microarrays, primary screen, biochemical, small-molecule microarray, 635 nm fluorescence (AID 1088); conditions: small-molecule microarray binding, higher = more signal;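 also: binding of Prmt1 protein to compounds spotted on small-molecule microarray slides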
[2] = yeast growth modulation, basal conditions, primary screen, YJM789 clinical isolate, OD600, 24 h (AID 1089);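 also: growth of clinical yeast isolate S. cerevisiae YJM 789 seeded 1000 cells per well; test concentration not given here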; conditions: S. cerevisiae YJM789 growth, higher = more signal, called active from +8 up or from −8 down
[3] = fission yeast growth modulation, primary screen, strain 972, OD600, 24 h, no modulator (AID 1090);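 also: basal condition with compound alone and no growth modifier present; test concentration not given here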; conditions: S. pombe 972 growth, higher = more signal, called active from +8 up or from −8 down
[4] = S. cerevisiae growth modulation with rapamycin, primary screen, strain BY4716, OD600, 96 h (AID 1091); conditions: higher = more signal, called active from +8 up or from −8 down; also: test concentration not given here
[5] = molecular target: Torsin-1A-interacting protein 2 (Homo sapiens) (UniProt Q8NFQ8); assay: LULL1 binders on small-molecule microarray, primary screen, cell lysate, human LULL1 lysate, 635/667 nm fluorescence (AID 1092); conditions: hLULL1 lysate binding, 635 nm fluorescence, higher = more signal;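 also: probe is lysate of COS7 cells overexpressing human LULL1; score merges per-feature 667 nm fluorescence with signal-to-noise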
[6] = E. coli growth modulation, two-sided OD650, primary screen, E. coli filamentation project, strain DRC41, 24 h (AID 1093); conditions: OD650, 24 h, higher = more signal, called active from +8 up or from −8 down;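 also: MC1000 strain lacking acrAB efflux and sulA so SOS filamentation is blocked; test concentration not given here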
[7] = small-molecule microarray binders of probe aLefty2, primary screen, biochemical, biotinylated probe, 635/667 nm fluorescence (AID 1094); conditions: higher = more signal;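 also: score merges spot fluorescence near 667 nm with spot signal-to-noise ratio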
[8] = system: Noggin (protein binding on small-molecule microarray); assay: Noggin binders on small-molecule microarray, primary screen, biochemical, 635/667 nm fluorescence (AID 1095); conditions: 635 nm fluorescence, higher = more signal;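 also: score merges 667 nm feature fluorescence with signal to noise over triplicate slides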
[9] = molecular target: Neurogenic locus notch homolog protein 3 (Homo sapiens) (UniProt Q9UM47); assay: NOTCH3 binders on small-molecule microarray, primary screen, biochemical, 635/667 nm fluorescence (AID 1096); conditions: NOTCH3 binding, 635 nm fluorescence, higher = more signal
[10] = small-molecule microarray binders of probe aEGFR, primary screen, biochemical, biotinylated probe, 635/667 nm fluorescence (AID 1097); conditions: higher = more signal;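 also: probe is a biotinylated anti-EGFR antibody binding compounds printed on slides; score combines fluorescence near 667 nm and signal to noise of each spot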

Sequence of Torsin-1A-interacting protein 2 (Homo sapiens) (Q8NFQ8 whole entry, looked up): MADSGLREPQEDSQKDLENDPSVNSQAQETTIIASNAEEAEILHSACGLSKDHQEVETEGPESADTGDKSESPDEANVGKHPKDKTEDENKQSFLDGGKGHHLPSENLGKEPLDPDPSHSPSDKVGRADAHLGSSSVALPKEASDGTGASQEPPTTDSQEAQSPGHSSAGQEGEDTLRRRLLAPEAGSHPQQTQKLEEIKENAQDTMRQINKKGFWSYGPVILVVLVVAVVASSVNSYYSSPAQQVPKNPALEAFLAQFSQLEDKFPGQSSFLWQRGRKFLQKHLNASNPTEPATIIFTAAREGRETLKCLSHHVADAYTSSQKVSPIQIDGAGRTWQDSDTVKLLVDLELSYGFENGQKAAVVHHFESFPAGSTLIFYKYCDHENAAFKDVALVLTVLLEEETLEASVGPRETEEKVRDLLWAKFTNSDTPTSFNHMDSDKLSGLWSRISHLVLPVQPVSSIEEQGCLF
Sequence of Neurogenic locus notch homolog protein 3 (Homo sapiens) (Q9UM47 whole entry, looked up): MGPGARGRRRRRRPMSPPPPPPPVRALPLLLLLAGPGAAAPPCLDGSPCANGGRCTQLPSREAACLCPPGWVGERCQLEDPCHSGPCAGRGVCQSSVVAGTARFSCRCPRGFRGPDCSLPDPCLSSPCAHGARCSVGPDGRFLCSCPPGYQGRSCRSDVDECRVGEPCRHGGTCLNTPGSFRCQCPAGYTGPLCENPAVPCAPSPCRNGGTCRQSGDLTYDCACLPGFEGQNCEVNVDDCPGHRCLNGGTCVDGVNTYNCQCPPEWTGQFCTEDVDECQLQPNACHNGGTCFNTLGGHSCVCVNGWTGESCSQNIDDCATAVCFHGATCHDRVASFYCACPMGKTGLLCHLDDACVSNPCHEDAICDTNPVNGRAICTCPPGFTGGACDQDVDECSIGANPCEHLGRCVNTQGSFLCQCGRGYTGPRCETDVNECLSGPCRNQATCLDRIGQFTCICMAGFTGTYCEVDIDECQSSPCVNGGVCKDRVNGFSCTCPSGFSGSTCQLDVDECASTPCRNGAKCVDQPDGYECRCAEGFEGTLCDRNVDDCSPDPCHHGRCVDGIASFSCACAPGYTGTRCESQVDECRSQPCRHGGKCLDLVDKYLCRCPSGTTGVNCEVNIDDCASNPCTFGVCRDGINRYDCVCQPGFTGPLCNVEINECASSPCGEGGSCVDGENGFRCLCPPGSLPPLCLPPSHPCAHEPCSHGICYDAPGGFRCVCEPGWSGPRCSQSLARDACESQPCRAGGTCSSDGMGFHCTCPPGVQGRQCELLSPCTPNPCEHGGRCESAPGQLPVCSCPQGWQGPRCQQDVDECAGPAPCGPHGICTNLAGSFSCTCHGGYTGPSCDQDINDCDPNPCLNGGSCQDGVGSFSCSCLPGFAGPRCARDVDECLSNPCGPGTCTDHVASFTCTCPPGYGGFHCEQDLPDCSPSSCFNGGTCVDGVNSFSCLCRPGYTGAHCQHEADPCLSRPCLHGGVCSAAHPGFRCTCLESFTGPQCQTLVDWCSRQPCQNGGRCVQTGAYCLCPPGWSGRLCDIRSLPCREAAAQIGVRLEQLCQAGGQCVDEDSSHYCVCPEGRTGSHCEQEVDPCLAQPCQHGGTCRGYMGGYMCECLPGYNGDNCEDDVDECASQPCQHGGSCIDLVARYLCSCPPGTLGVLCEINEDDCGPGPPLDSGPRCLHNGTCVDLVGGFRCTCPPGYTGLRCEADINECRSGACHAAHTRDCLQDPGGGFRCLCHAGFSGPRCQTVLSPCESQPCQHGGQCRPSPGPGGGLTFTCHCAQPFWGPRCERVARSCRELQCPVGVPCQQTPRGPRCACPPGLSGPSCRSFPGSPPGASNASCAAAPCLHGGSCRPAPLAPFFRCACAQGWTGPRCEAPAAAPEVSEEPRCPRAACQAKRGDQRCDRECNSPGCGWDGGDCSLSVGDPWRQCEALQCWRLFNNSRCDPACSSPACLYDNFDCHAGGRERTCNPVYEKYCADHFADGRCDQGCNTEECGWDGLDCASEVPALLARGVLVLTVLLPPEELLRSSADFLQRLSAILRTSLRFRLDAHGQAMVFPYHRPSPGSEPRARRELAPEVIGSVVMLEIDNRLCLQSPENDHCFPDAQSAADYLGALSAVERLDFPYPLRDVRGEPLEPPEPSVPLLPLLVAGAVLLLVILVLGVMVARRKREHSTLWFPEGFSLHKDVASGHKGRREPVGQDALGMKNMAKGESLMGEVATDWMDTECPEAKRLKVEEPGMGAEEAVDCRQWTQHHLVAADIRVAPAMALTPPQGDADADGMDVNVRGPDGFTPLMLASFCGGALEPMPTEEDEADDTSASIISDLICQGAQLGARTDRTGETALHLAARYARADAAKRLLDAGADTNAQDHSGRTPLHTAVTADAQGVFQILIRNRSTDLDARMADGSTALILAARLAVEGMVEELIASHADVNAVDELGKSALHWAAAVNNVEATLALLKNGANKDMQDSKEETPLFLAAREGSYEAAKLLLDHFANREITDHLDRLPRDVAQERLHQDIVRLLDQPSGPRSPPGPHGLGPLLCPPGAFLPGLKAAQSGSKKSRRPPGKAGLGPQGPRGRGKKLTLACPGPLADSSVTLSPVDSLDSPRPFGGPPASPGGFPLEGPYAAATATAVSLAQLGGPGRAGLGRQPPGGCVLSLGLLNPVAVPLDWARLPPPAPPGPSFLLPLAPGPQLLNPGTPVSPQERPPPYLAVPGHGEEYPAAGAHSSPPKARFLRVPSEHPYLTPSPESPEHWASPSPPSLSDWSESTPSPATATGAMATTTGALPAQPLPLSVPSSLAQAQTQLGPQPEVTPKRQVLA

COC(=O)Cn1c(C(=O)N(C)C)cc2c1C[C@H]1CN(C(=O)c3ccccc3)[C@@](Cc3ccc(OC)cc3)(C(=O)OC)[C@@H]21
composite z-score [1]: 0.995
z-score [2]: 0.211 (inactive)
z-score [3]: 0.833 (inactive)
z-score [4]: 0.493 (inactive)
composite z-score [5]: 3.7
z-score [6]: -0.692 (inactive)
composite z-score [7]: 0.134
composite z-score [8]: 0.471
composite z-score [9]: 1.11
composite z-score [10]: -0.0476

O=C1O[C@@H](c2ccccc2)[C@@H](c2ccccc2)N2[C@@H](c3ccc(O)cc3)[C@]3(C(=O)Nc4ccc(C#CC5=CCCCC5)cc43)[C@@H](C(=O)N3CCCCCCC3)[C@H]12
composite z-score [1]: 1.54
z-score [2]: -1.67 (inactive)
z-score [3]: -0.604 (inactive)
z-score [4]: 0.694 (inactive)
composite z-score [5]: 3.44
z-score [6]: 1.09 (inactive)
composite z-score [7]: 1.22
composite z-score [8]: 1.16
composite z-score [9]: 1.02
composite z-score [10]: 0.465

C/C=C/CN(C(=O)C#Cc1ccccc1)[C@H](CO[Si](C)(C)C(C)(C)C)c1ccccc1
composite z-score [1]: 0.437
z-score [2]: -0.185 (inactive)
z-score [3]: -0.463 (inactive)
z-score [4]: -0.177 (inactive)
composite z-score [5]: 0.571
z-score [6]: 2.76 (inactive)
composite z-score [7]: -0.192
composite z-score [8]: -1.01
composite z-score [9]: -1.35
composite z-score [10]: -0.595

CN(C)C(=O)[C@]1(Cc2ccccc2)N=C(c2ccc(OCCCO)cc2)O[C@@H]1c1ccccc1
composite z-score [1]: 1.52
z-score [2]: 0.0608 (inactive)
z-score [3]: -3.66 (inactive)
z-score [4]: -0.344 (inactive)
composite z-score [5]: 3.52
z-score [6]: -0.465 (inactive)
composite z-score [7]: 0.0735
composite z-score [8]: 0.372
composite z-score [9]: 0.771
composite z-score [10]: -0.0157

CCCCN1CC=CC23O[C@@H]4C=CCOC(=O)[C@@H]4[C@H]2C(=O)N(CCO)[C@@H]3C1=O (stereo not given in full)
composite z-score [1]: -0.757
z-score [2]: -0.312 (inactive)
z-score [3]: -0.706 (inactive)
z-score [4]: -0.179 (inactive)
composite z-score [5]: 0.62
z-score [6]: -0.454 (inactive)
composite z-score [7]: 0.221
composite z-score [8]: -1.45
composite z-score [9]: -0.823
composite z-score [10]: -0.327

C=CCC(OC(C)=O)[C@@H]1[C@@H](N(Cc2cccc3ccccc23)C(=O)c2ccc(C)cc2)c2cc(OCCCO)ccc2N1C(=O)c1ccc2ccccc2n1 (stereo not given in full)
composite z-score [1]: 0.56
z-score [2]: -2.04 (inactive)
z-score [3]: 0.378 (inactive)
z-score [4]: -0.6 (inactive)
composite z-score [5]: 0.563
z-score [6]: 1.21 (inactive)
composite z-score [7]: 0.0748
composite z-score [8]: 0.708
composite z-score [9]: 0.209
composite z-score [10]: -0.0437

O=C1OCCC/C=C\[C@H]2OC34C=CCN(Cc5ccccc5)C(=O)[C@H]3N(CCCCCO)C(=O)[C@@H]4C12 (stereo not given in full)
composite z-score [1]: 1.01
z-score [2]: -1.05 (inactive)
z-score [3]: -2.16 (inactive)
z-score [4]: 15.7 (active)
composite z-score [5]: 3.13
z-score [6]: 0.549 (inactive)
composite z-score [7]: -0.166
composite z-score [8]: -0.773
composite z-score [9]: -0.0471
composite z-score [10]: -0.245

CCCCC(O)C1C=CC2C(=O)N(C)C(=O)C2N1Nc1ccccc1 (stereo not given)
composite z-score [1]: 0.24
z-score [2]: 0.763 (inactive)
z-score [3]: 0.555 (inactive)
z-score [4]: 1.99 (inactive)
composite z-score [5]: 3.13
z-score [6]: -1.26 (inactive)
composite z-score [7]: -0.013
composite z-score [8]: -0.649
composite z-score [9]: 0.51
composite z-score [10]: -0.143

C=CCOC(=O)[C@@H]1[C@H]2C(=O)O[C@H](c3ccccc3)[C@H](c3ccccc3)N2[C@H](c2ccc(OCCOC(=O)[C@H]3C[C@H]4C(=O)NCC(=O)N4[C@H]3c3ccc(O)cc3)cc2)[C@@]12C(=O)Nc1ccc(I)cc12
composite z-score [1]: 1.53
z-score [2]: 1.22 (inactive)
z-score [3]: 0.761 (inactive)
z-score [4]: 4.27 (inactive)
composite z-score [5]: 2.08
z-score [6]: -0.615 (inactive)
composite z-score [7]: -0.162
composite z-score [8]: 1.59
composite z-score [9]: 1.15
composite z-score [10]: 0.0026

COC(=O)[C@@]1(Cc2ccccc2CN=[N+]=[N-])COC(c2ccc(OCCCO)cc2)=N1
composite z-score [1]: 1.26
z-score [2]: -1.38 (inactive)
z-score [3]: -6.67 (inactive)
z-score [4]: -1.9 (inactive)
composite z-score [5]: 3.04
z-score [6]: 0.441 (inactive)
composite z-score [7]: 0.175
composite z-score [8]: -1.69
composite z-score [9]: -1.25
composite z-score [10]: -0.442

CCCC=C(CCC)[C@@H](NS(=O)(=O)c1ccc(Cl)cc1)c1ccccc1
composite z-score [1]: 0.61
z-score [2]: 0.286 (inactive)
z-score [3]: 0.319 (inactive)
z-score [4]: 1.61 (inactive)
composite z-score [5]: 1.1
z-score [6]: -0.829 (inactive)
composite z-score [7]: -0.0916
composite z-score [8]: -0.135
composite z-score [9]: -0.682
composite z-score [10]: -0.125

C=CCNC(=O)[C@H]1[C@@H]2C(=O)O[C@@H](c3ccccc3)[C@@H](c3ccccc3)N2[C@@H](c2ccccc2OCCO)[C@]12C(=O)N(C(=O)OCCOC)c1ccccc12
composite z-score [1]: 1.51
z-score [2]: 1.5 (inactive)
z-score [3]: 2.05 (inactive)
z-score [4]: 5.15 (inactive)
composite z-score [5]: 2.78
z-score [6]: -0.513 (inactive)
composite z-score [7]: -0.196
composite z-score [8]: 0.786
composite z-score [9]: 1.12
composite z-score [10]: -0.0828

COC(=O)[C@@]1(Cc2ccc(OC)cc2)[C@@H]2[C@@H](CC(=O)[C@H]2CC(=O)C(=O)N2CCCC2)CN1C(=O)c1ccccc1
composite z-score [1]: 0.281
z-score [2]: -0.347 (inactive)
z-score [3]: 0.304 (inactive)
z-score [4]: -0.0364 (inactive)
composite z-score [5]: 2.6
z-score [6]: -0.455 (inactive)
composite z-score [7]: 1.76
composite z-score [8]: 0.156
composite z-score [9]: 1.09
composite z-score [10]: 1.26

COCC(=C=CC[C@@H](O)c1ccc(OCCO)cc1)C[C@@H](O)COCc1ccccc1
composite z-score [1]: 1.55
z-score [2]: -1.31 (inactive)
z-score [3]: -0.979 (inactive)
z-score [4]: -0.474 (inactive)
composite z-score [5]: 3.16
z-score [6]: 1.55 (inactive)
composite z-score [7]: 0.0282
composite z-score [8]: 1.43
composite z-score [9]: 0.964
composite z-score [10]: 0.049
